In PubChem BioAssay:
Active and inactive are the calls of the source. Unless noted, the rule behind the calls is not given here.

Columns and labels:
[1] = resazurin metabolic signal in HepG2 cells – cell-based, resazurin fluorescence, 24 h, PK04 Diversity Set, profiling panel (AID 1172); details: HepG2 viability, higher = more signal; note: test concentration not given here
[2] = budding yeast growth changes without added modifier – OD600, strain BY4716, 24 h, basal condition, primary screen (AID 1173); details: S. cerevisiae BY4716 growth, OD600, 24 h; higher = more signal, called active from +8 up or from −8 down
[3] = viability profiling in MM1S myeloma cells – cell-based, resazurin fluorescence, basal, 24 h, PK04 Diversity Set, profiling panel (AID 1174); details: higher = more signal, called active from +8 up or from −8 down;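 note: MM1S multiple myeloma cell line; test concentration not given here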
[4] = target: Dihydroorotate dehydrogenase (quinone), mitochondrial (Plasmodium falciparum (isolate 3D7)) (UniProt Q08210); experiment: inhibition of P. falciparum DHODH – biochemical, C-terminal His tag, absorbance 600 nm, primary screen (AID 1175); details: PfDHODH enzyme, DCIP absorbance 600 nm; higher = more signal, called active from +8 up or from −8 down;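 note: recombinant parasite enzyme with a five histidine tag at its C terminus; test concentration not given here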
Dihydroorotate dehydrogenase (quinone), mitochondrial (Plasmodium falciparum (isolate 3D7)), sequence (Q08210 whole entry, looked up): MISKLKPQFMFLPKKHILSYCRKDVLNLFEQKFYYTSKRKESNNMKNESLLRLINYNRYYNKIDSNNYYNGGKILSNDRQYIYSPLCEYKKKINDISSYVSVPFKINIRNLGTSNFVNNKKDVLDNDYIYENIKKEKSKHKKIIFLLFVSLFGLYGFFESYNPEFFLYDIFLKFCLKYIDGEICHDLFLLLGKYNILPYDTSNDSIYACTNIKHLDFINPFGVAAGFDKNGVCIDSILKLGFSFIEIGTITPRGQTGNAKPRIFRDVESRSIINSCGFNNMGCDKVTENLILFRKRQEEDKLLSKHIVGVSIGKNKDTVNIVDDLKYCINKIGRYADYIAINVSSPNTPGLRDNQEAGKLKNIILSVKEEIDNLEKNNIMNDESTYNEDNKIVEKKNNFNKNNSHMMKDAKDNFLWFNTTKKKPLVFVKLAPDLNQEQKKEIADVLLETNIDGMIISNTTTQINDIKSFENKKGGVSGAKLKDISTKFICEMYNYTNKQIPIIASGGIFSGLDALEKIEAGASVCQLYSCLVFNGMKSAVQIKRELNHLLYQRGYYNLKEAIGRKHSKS

[5] = inhibition of PAO1 biofilm formation – strain PAO1, LB-PBS medium, absorbance 600 nm, primary screen (AID 1176); note: test concentration not given here; details: P. aeruginosa PAO1 growth/biofilm, A600, 12 h; higher = more signal
[6] = growth modulation of vineyard yeast isolate – strain RM11-1a, OD600, basal, 24 h, primary screen (AID 1177);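 note: cultures grown under basal conditions with no added stressor; test concentration not given here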; details: S. cerevisiae RM11-1a growth, OD600, 24 h; higher = more signal, called active from +8 up or from −8 down
[7] = growth of efflux-deficient E. coli DRC39 – strain DRC39, OD650, 24 h, E. coli filamentation inducers, primary screen (AID 1178);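 note: growth measured as culture turbidity by optical density at 650 nm; test concentration not given here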; details: E. coli DRC39 acrAB, higher = more signal, called active from +8 up or from −8 down
[8] = growth of efflux-deficient E. coli DRC39 – strain DRC39, OD650, 48 h, E. coli filamentation inducers, primary screen (AID 1179);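 note: screen aims at cell division blockers that make cells filament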; details: E. coli DRC39 delta-acrAB growth, higher = more signal, called active from +8 up or from −8 down
[9] = viability profiling in RPMI8226 myeloma cells – cell-based, resazurin fluorescence, basal, 24 h, PK04 Diversity Set, profiling panel (AID 1180); details: higher = more signal;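 note: RPMI8826 multiple myeloma cell line at 5000 cells per well; test concentration not given here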
[10] = target: E3 ubiquitin-protein ligase XIAP (Homo sapiens) (UniProt P98170); experiment: small molecules binding XIAP protein – biophysical, small-molecule microarray, fluorescence 635 nm, primary screen (AID 1181); details: higher = more signal;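 note: score merges 667 nm emission and signal to noise over triplicate slides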
E3 ubiquitin-protein ligase XIAP (Homo sapiens), sequence (P98170 whole entry, looked up): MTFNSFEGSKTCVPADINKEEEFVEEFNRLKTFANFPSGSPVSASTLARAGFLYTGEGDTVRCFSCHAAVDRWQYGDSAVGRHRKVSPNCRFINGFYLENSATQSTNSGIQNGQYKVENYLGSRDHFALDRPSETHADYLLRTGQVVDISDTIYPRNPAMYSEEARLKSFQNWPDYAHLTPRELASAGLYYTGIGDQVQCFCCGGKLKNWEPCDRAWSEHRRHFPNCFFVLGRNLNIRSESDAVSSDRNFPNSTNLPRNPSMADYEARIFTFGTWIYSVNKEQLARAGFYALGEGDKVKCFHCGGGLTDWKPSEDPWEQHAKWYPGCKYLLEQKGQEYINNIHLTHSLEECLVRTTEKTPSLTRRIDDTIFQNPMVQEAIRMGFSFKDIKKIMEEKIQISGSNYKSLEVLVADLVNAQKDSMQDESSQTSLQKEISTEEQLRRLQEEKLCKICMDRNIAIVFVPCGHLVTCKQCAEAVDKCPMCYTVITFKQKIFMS

| Structure (SMILES) | z-score [1] | z-score [2] | z-score [3] | composite z-score [4] | z-score [5] | z-score [6] | z-score [7] | z-score [8] | z-score [9] | composite z-score [10] |
| --- | --- | --- | --- | --- | --- | --- | --- | --- | --- | --- |
| CC(=O)n1cc(C(O)C2C=CC3C(=O)NC(=O)C3N2Nc2ccccn2)c2ccccc21 (stereo not given) | -1.3 | 0.627 (inactive) | -1.67 (inactive) | 0.496 (inactive) | 1.33 (inactive) | 0.605 (inactive) | -0.641 (inactive) | -0.109 (inactive) | -1.31 | 0.07 |
| COc1ccc([Si](C)(C)[C@@H]2[C@@H](CC(=O)N3CCC[C@H]3CO)O[C@]3(C(=O)N(Cc4cccc(I)c4)c4ccccc43)[C@H]2C)cc1 | -2.43 | -0.91 (inactive) | -3.49 (inactive) | 0.447 (inactive) | 0.483 (inactive) | 1.07 (inactive) | -1 (inactive) | -1.05 (inactive) | -4.92 | 0.189 |
| COc1ccc(-c2cc3c(c(Cc4ccccc4)n2)[Si](C(C)C)(C(C)C)OC3)cn1 | 0.177 | -0.652 (inactive) | -0.141 (inactive) | 0.653 (inactive) | 0.0429 (inactive) | 2 (inactive) | 0.184 (inactive) | 0.0876 (inactive) | 0.626 | -0.0749 |
| CC(C)Cc1ccc(CN2CC[C@@H](N)C2)cc1 | 1.51 | -12.8 (active) | -1.49 (inactive) | 4.28 (inactive) | -0.271 (inactive) | -0.0782 (inactive) | 1.47 (inactive) | 0.611 (inactive) | -0.681 | -0.269 |
| CC(=O)NCCCC[C@@H]1NC(=O)[C@H]2C[C@@H](C(=O)NCCCCCNC(=O)CS)[C@@H](c3ccc(O)cc3)N2C1=O | -0.0321 | 1.14 (inactive) | 0.0985 (inactive) | 0.452 (inactive) | 0.395 (inactive) | 0.949 (inactive) | -0.553 (inactive) | -0.574 (inactive) | -0.213 | 0.0503 |
| OB1C=CCC(CCc2ccccc2)O1 (stereo not given) | -0.246 | -3.2 (inactive) | 0.506 (inactive) | -0.685 (inactive) | 1.45 (inactive) | -2.36 (inactive) | 2.73 (inactive) | 0.96 (inactive) | 0.23 | -0.275 |
| CC[C@@H]1C=C(C(=O)O)[C@H](c2ccc(C)cc2)N1S(=O)(=O)c1ccc(C)cc1 | 0.675 | 0.174 (inactive) | 0.0178 (inactive) | -1.85 (inactive) | -0.433 (inactive) | -0.66 (inactive) | -0.303 (inactive) | 0.637 (inactive) | -0.0794 | 0.0701 |
| OCCCC1=CC(C2CC2)N(Cc2cccc(OC(F)(F)F)c2)CC1 (stereo not given) | 0.702 | -1.85 (inactive) | 0.171 (inactive) | -3.08 (inactive) | -0.517 (inactive) | 0.345 (inactive) | 0.425 (inactive) | 0.327 (inactive) | 0.365 | 0.324 |
| CN1C(=O)C2C=CC(C(O)c3ccc(F)cc3)N(N(c3ccccc3)c3ccccc3)C2C1=O (stereo not given) | -0.898 | 0.41 (inactive) | -0.957 (inactive) | -0.0882 (inactive) | 1.14 (inactive) | 0.242 (inactive) | -0.513 (inactive) | -0.26 (inactive) | -1.36 | 0.499 |
| COCC(=C=CC[C@@H](O)c1ccc(OCCO)cc1)C[C@@H](O)c1ccccn1 | -0.495 | -0.58 (inactive) | -0.46 (inactive) | -2.5 (inactive) | 1.05 (inactive) | -0.0975 (inactive) | 0.0525 (inactive) | 0.0639 (inactive) | -0.104 | 0.0785 |
| CC#CC(=O)Oc1ccc(Br)cc1C=CC(=O)OCC | -0.0419 | -14.7 (active) | -2.38 (inactive) | -0.632 (inactive) | 0.312 (inactive) | -10.6 (active) | -0.0142 (inactive) | -1.01 (inactive) | -3 | 1.25 |
| C=C(C)[C@@H]1CC=C(C(O)C2C=CC3C(=O)NC(=O)C3N2Nc2ccc(Cl)cc2Cl)CC1 (stereo not given in full) | -3.18 | -5.07 (inactive) | -2.94 (inactive) | 0.512 (inactive) | 0.875 (inactive) | 1.11 (inactive) | -0.761 (inactive) | -1.29 (inactive) | -2.54 | -0.0655 |
| O=C1O[C@@H](c2ccccc2)[C@@H](c2ccccc2)N2[C@@H](c3ccccc3OCCO)[C@]3(C(=O)Nc4ccc(C#CC5(O)CCCCCC5)cc43)[C@@H](C(=O)N3CCN(c4ncccn4)CC3)[C@H]12 | 0.0783 | 1.62 (inactive) | -1.18 (inactive) | 0.937 (inactive) | 1.94 (inactive) | 4.01 (inactive) | -0.418 (inactive) | 0.247 (inactive) | -0.737 | 0.372 |
| C=CC[C@@]1(C(=O)N2CCCCC2)N=C(c2ccc(OCCCO)cc2)O[C@@H]1c1ccccc1CN=[N+]=[N-] | 0.0157 | -0.924 (inactive) | -1.13 (inactive) | -0.0512 (inactive) | 0.205 (inactive) | 0.607 (inactive) | 0.673 (inactive) | -0.526 (inactive) | -1.97 | 0.0297 |
| COCCOC(=O)N1C(=O)[C@@]2(c3cc(C#CCCO)ccc31)[C@H](c1ccc(O)cc1)N1[C@H](c3ccccc3)[C@H](c3ccccc3)OC(=O)[C@H]1[C@@H]2C(=O)N1CCN(c2ncccn2)CC1 | 1.36 | 0.467 (inactive) | -0.0402 (inactive) | -0.235 (inactive) | 0.541 (inactive) | 0.035 (inactive) | -0.235 (inactive) | -0.62 (inactive) | 0.783 | 0.17 |
| CN1C(=O)C2C=CC(C(O)C=Cc3ccc([N+](=O)[O-])cc3)N(Nc3ccccc3)C2C1=O (stereo not given) | -0.891 | -4.48 (inactive) | -1.55 (inactive) | -1.01 (inactive) | 1.41 (inactive) | -0.709 (inactive) | -0.377 (inactive) | -0.668 (inactive) | -1.45 | 0.376 |
| COc1ccc(C(O)C2C=CC3C(=O)N(C)C(=O)C3N2N(c2ccccc2)c2ccccc2)c2ccccc12 (stereo not given) | -1 | 0.618 (inactive) | -1.57 (inactive) | 0.231 (inactive) | 0.447 (inactive) | 0.588 (inactive) | -0.546 (inactive) | -0.225 (inactive) | -1.14 | 0.239 |
| O=C(CS)NCCCCCNC(=O)[C@H]1C[C@H]2C(=O)NCC(=O)N2[C@H]1c1cccc(OCCO)c1 | 0.942 | -0.191 (inactive) | 1.49 (inactive) | 0.258 (inactive) | -0.764 (inactive) | -0.39 (inactive) | 0.325 (inactive) | 0.261 (inactive) | 1.28 | 0.0174 |
| C=C(CCCC)C(=O)CC[C@H](OC(=O)c1cccnc1)c1ccc(OCCO)cc1 | -0.91 | -0.329 (inactive) | -3.27 (inactive) | -0.816 (inactive) | 1.09 (inactive) | 1.32 (inactive) | -0.911 (inactive) | -0.855 (inactive) | -3.01 | 0.0322 |
| O=C1NC(=O)C2C1C=CC(C(O)c1ccc(-c3ccccc3)s1)N2Nc1ccc(Cl)cc1Cl (stereo not given) | -3.58 | -1.99 (inactive) | -1.69 (inactive) | 0.0414 (inactive) | 2.64 (inactive) | 0.856 (inactive) | 0.457 (inactive) | -1.2 (inactive) | -1.75 | 0.849 |
| CCCCC(O)C1C=CC2C(=O)N(C)C(=O)C2N1N1CCCCC1 (stereo not given) | -1.12 | 1.96 (inactive) | -1.5 (inactive) | 1.23 (inactive) | 0.971 (inactive) | 1.64 (inactive) | -0.83 (inactive) | -0.412 (inactive) | -1.9 | 0.547 |
| C=C[C@H](C)[C@@H](OC(=O)Nc1ccc(SC)cc1)c1ccc(O)c2ccccc12 | -0.752 | -18.2 (active) | -3.78 (inactive) | -1.84 (inactive) | 0.908 (inactive) | -5.28 (inactive) | -0.33 (inactive) | -0.638 (inactive) | -3 | -0.258 |
| C=CCN(Cc1ccccc1)C(=O)C(c1cccs1)N(C(=O)/C=C\C(=O)O)c1ccc(CCOCCO)cc1 (stereo not given) | -0.552 | 0.25 (inactive) | 0.222 (inactive) | -1.54 (inactive) | 0.742 (inactive) | -1.18 (inactive) | 0.368 (inactive) | 0.651 (inactive) | 0.424 | -0.249 |
| CC1CC/C=C\[C@H]2OC34C=CCN(Cc5ccccc5)C(=O)[C@H]3N(C(C)CO)C(=O)[C@@H]4C2C(=O)O1 (stereo not given in full) | 0.36 | -1.39 (inactive) | 0.678 (inactive) | -0.166 (inactive) | -0.525 (inactive) | -0.0642 (inactive) | 0.492 (inactive) | 1 (inactive) | 0.233 | 0.0772 |
| C=CCC(OC(C)=O)[C@@H]1[C@@H](N(Cc2cc3ccccc3o2)C(=O)Cc2ccc(OC)cc2)c2cc(OCCCO)ccc2N1C(=O)c1ccc2ccccc2c1 (stereo not given in full) | -1.5 | -0.256 (inactive) | -0.0928 (inactive) | 0.164 (inactive) | -0.227 (inactive) | -0.226 (inactive) | -0.629 (inactive) | -1.05 (inactive) | -0.516 | 0.0374 |
| COc1ccc([C@H]2C[C@H]3C(I)=C[C@@H]2C(=O)[C@]32CO2)cc1 | 0.91 | -9.78 (active) | -0.306 (inactive) | -0.174 (inactive) | 0.167 (inactive) | -1.14 (inactive) | 1.73 (inactive) | 0.344 (inactive) | 0.867 | 0.288 |
